Screening results from PubChem.
This is a sample that favours compounds with a hit; in the whole collection about 3.3% have one here.
PfG6PD inh: PfG6PD (Plasmodium falciparum) enzyme inhibition; PfGluPho enzyme, NADPH resazurin-diaphorase fluorescence; inhibition, % at 20 µM; 0.78% of 350,000 active;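 active means inhibition reaching at least a set limit at 20 µM in the primary screen, cut at about 59% in these data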;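 further: 0% = DMSO wells with substrate and 100% = DMSO wells lacking glucose-6-phosphate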
PfM18AAP inh-1: PfM18AAP enzyme inhibition. recombinant PfM18AAP, H-Glu-NHMec fluorogenic cleavage. inhibition, % at 7.35 µM. 1.2% of 290,000 active. AID 1822;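 active means inhibition above the campaign mean inhibition over all tested compounds plus 3 SD, cut at about 28% in these data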;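 further: 0% = plate median of test compound wells and 100% = 2 mM ZnCl2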
PRMT1 FP inh: blocks human protein arginine methyltransferase 1; recombinant PRMT1, activity-based probe fluorescence polarization; inhibition, % at 2.79 µM; 1.3% of 370,000 active;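 active means inhibition above about 21% made by adding two undisclosed values, limit read from the data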
Target sequence (Q99873 whole entry, looked up): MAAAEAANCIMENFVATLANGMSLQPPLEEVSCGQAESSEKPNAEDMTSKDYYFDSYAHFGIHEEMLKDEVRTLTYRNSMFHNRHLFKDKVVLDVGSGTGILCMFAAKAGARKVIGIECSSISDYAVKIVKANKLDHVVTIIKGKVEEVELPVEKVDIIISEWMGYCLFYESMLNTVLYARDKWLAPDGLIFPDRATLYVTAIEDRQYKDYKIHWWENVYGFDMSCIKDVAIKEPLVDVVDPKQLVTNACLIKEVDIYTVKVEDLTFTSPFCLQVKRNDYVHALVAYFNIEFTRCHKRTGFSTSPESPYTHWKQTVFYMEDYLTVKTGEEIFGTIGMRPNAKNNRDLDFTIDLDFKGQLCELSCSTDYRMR
UHRF1 MBD2 ctr: human UHRF1 methylated DNA binding inhibitors. UHRF1 binding to methylated oligo, TR-FRET. inhibition, % at 4.4 µM. 0.75% of 370,000 active;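 further: UHRF1 SRA domain binding a hemimethylated CpG hairpin DNA probe; 0% = median of test compound wells and 100% = reference inhibitor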
MBD2 inh: blocks human MBD2 binding to methylated DNA | TR-FRET, MBD2 binding to methylated oligonucleotide | inhibition, % at 4.4 µM | 0.31% of 370,000 active | AID 686964; in the data active means inhibition above about 13%
PfM18AAP inh-2: PfM18AAP inhibition, confirmation; shares compounds with PfM18AAP inh-1; recombinant PfM18AAP, H-Glu-NHMec fluorogenic cleavage; inhibition, % at 7.35 µM; 28% of 2,400 active;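 active means mean inhibition over replicate wells above the hit cutoff set for the earlier primary screen, cut at about 29% in these data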;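 further: 0% = median of test compound wells and 100% = 2 mM ZnCl2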
CTSL1 confirm: counter-screen for PFM18AAP inhibitors: confirmation of human cathepsin L inhibitors; inhibition, % at 5.96 µM; purified cathepsin L1, Z-Leu-Arg-MCA fluorescence; shares compounds with PfM18AAP inh-1; 2,400 tested, under 10 active;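 active means average inhibition across replicates above the hit cutoff set in the earlier primary screen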;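 further: 0% = median of test compound wells and 100% = Z-Phe-Ala-diazomethylketone 1 µM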
Target sequence (P07711 whole entry, looked up): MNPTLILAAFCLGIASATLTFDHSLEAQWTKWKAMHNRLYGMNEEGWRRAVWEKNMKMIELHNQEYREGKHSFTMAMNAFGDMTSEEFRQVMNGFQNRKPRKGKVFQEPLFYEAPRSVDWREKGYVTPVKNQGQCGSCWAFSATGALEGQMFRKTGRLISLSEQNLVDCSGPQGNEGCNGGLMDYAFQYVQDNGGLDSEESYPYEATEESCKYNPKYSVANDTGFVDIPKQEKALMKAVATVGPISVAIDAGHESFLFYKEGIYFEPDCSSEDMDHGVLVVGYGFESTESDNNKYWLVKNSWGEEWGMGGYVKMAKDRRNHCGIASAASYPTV
PfGluPho conf: confirmation of Plasmodium falciparum G6PD inhibitors | inhibition, % at 20 µM | shares compounds with PfG6PD inh | recombinant PfGluPho, NADPH-diaphorase-resazurin fluorescence | 34% of 2,400 active;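 active means inhibition of at least 50% at 20 µM in any single replicate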;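 further: 0% = DMSO with substrate and 100% = DMSO lacking glucose-6-phosphate substrate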
Diaph ctr 10uM: inhibits diaphorase or oxidizes, flagging false PfG6PD hits; shares compounds with PfG6PD inh; diaphorase-coupled resazurin reduction, fluorescence, NADPH 10 uM; inhibition, % at 20 µM; 39% of 820 active;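 active means average inhibition reaching 50% or more with the compound at 20 µM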;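 further: resorufin red fluorescence formed as diaphorase reduces resazurin using NADPH; 0% = DMSO with enzyme and 100% = DMSO without enzyme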
Diaph ctr 30uM: diaphorase inhibition or oxidation at 30 uM NADPH; shares compounds with PfG6PD inh; Diaphorase/resazurin coupled assay, resorufin fluorescence; inhibition, % at 20 µM; 29% of 820 active;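 active means inhibition averaging 50% or more, tested at 20 µM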;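 further: 0% = DMSO with enzyme and 100% = DMSO wells lacking diaphorase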
PRMT1 inh conf: PRMT1 (human) inhibition, FP confirmation. shares compounds with PRMT1 FP inh. inhibition, % at 2.79 µM. 42% of 3,300 active. recombinant His-PRMT1, activity-based probe fluorescence polarization;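 active means mean inhibition across replicates above the hit cutoff derived for the earlier primary screen, cut at about 22% in these data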
UHRF1 DNA bind: counter-screen for MBD2 inhibitors: human UHRF1 methylated DNA binding inhibitors. shares compounds with MBD2 inh. UHRF1 binding to methylated oligonucleotide, TR-FRET. inhibition, % at 4.4 µM. 25% of 1,000 active. AID 720530;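 further: UHRF1 SRA domain binding a labeled hemimethylated CpG hairpin DNA; 0% = vehicle only and 100% = reference inhibitor with vehicle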
MBD2 DBD conf: confirmation of human MBD2-DBD methylated oligonucleotide binding inhibitors | 26% of 1,000 active | shares compounds with MBD2 inh | inhibition, % at 4.4 µM | TR-FRET MBD2-DBD binding to methylated oligonucleotide; in the data active means inhibition above about 14%
The depositor's hits bear a star; / = no result shown; ! = repeats disagree. Unless noted, no stated cut-off is given here; in the data, active means inhibition above about 21%; inactive means the rest.

SMILES	PfG6PD inh	PfM18AAP inh-1	PRMT1 FP inh	UHRF1 MBD2 ctr	MBD2 inh	PfGluPho conf	others
COc1ccc(N2C(=O)/C(=C/c3cccs3)C(=O)NC2=S)cc1	29	5	1	-4	-2	/
CCOP(=S)(OCC)Oc1ccc2c(C)c(Cl)c(=O)oc2c1	15	/	-5	1	-4	/
CC[n+]1c(/C=C/N(C)c2ccccc2)sc2ccc(Cl)cc21	7	36*	29*	0	0	/	PfM18AAP inh-2=-47;CTSL1 confirm=3;PRMT1 inh conf=5
C=CCN1CCc2cccc3c2[C@H]1Cc1ccc(O)c(O)c1-3	81*	62*	40*	4	1	84*	PfM18AAP inh-2=56*;CTSL1 confirm=-5;Diaph ctr 10uM=23;Diaph ctr 30uM=14
Nc1cc(Cl)c2nonc2c1[N+](=O)[O-]	46	4	41*	-22	-9	/	PRMT1 inh conf=10
O=C(OCC(=O)c1ccc([N+](=O)[O-])cc1)/C(=C\c1ccc(Cl)cc1)NC(=O)c1ccccc1	44	40*	21	-2	-1	69*	PfM18AAP inh-2=4;CTSL1 confirm=12;Diaph ctr 10uM=-3;Diaph ctr 30uM=-12
O=C1C(Cl)=CC(=Nc2ccc(O)cc2)C=C1Cl	116*	/	22*	-6	-9	111*	Diaph ctr 10uM=93*;Diaph ctr 30uM=81*
COc1ccc(C(CNC(=O)CCc2ccsc2)N(C)C)cc1 (centres undefined)	-5	2	2	0	-4	/
CCOCCCNC(=O)CN1C2CCC1CC(O)(c1ccc(OC)cc1)C2 (centres undefined)	28	0	2	1	0	/
COc1ccc(-n2c(/C=C/c3ccc(O)c(OC)c3)nc3ccccc3c2=O)cc1	20	-13	-2	-4	-3	/
Cc1ccc(-c2nc(N3CCOCC3)s[n+]2-c2ccccc2)cc1	60*	1	3	0	2	77*	Diaph ctr 10uM=-33;Diaph ctr 30uM=-25
Cc1cccc(-n2c(O)c(C)c(=O)[nH]c2=S)c1	28	9	8	1	7	/
CC(=O)OC1N=C(c2ccc(Cl)cc2)c2cc(Br)ccc2NC1=O (centres undefined)	78*	-9	0	1	-2	47
COC(=O)C1=C(c2ccc(F)cc2OCc2ccccc2)C[C@@H]2CC[C@H]1N2C(=O)NC1CC1	-6	/	1	0	4	/
CCOP(=S)(OCC)Oc1cc(C)oc(=O)c1Cl	63*	8	4	0	-5	17
O=C(Cc1ccccc1)OCC(=O)c1ccccc1	0	-11	-2	2	5	/
O=c1[nH]c(=S)n(C2CC2)c(O)c1C=Nc1cccc(C(F)(F)F)c1	5	3	5	1	2	/
COc1cc2c(cc1OC)-c1c(OC)c(OC)cc3c1C(C2)N(C)CC3 (centres undefined)	68*	18	0	34*	13	41
Cc1cccc(N=C2c3cc([N+](=O)[O-])ccc3-c3c2cc([N+](=O)[O-])cc3[N+](=O)[O-])c1	74*	/	-1	6	-1	18
CC(C)N1CCN(c2ccc(O)cc2)CC1	72*	20	16	1	1	29
O=[N+]([O-])c1c(Cl)c(Cl)c(Cl)c(Cl)c1Cl	-5	/	-1	1	1	/
CC[N+](CC)(CC)CC	-2	/	-2	0	-3	/
COc1ccc(N2C(=O)/C(=C/C=C/c3ccccc3[N+](=O)[O-])C(=O)NC2=S)cc1	61*	-9	10	0	2	30
NCCc1cc(O)c(O)cc1O	94*	/	43*!	58*	25*	68*	Diaph ctr 10uM=53*;Diaph ctr 30uM=47
CCn1nc(/C=C/c2ccccc2)nc2c(=O)n(C)c(=O)nc1-2	102*	8	-7	7	5	76*	Diaph ctr 10uM=93*;Diaph ctr 30uM=98*
SMILES	PfG6PD inh	PfM18AAP inh-1	PRMT1 FP inh	UHRF1 MBD2 ctr	MBD2 inh	PfGluPho conf	others
CCOc1nc(NC(C)C)nc(N2CC3CC(C2)c2cccc(=O)n2C3)n1 (centres undefined)	23	-4	1	-2	5	/
COc1ccc(/C=C/C=C2C(=O)NC(=S)NC2=O)cc1	-41	/	14	4	-2	/
O=S(=O)(c1ccccc1)C1CN1c1c(F)c(F)c(F)c(F)c1F (centres undefined)	/	/	2	0	-2	/
Cc1ccc(/C=C2\C(=O)NC(=S)N(c3ccc(F)cc3)C2=O)s1	33	0	11	0	0	/
Cc1nn(Cc2ccc(Cl)cc2Cl)c(Cl)c1C(=O)Nc1ccc(OC(F)F)cc1	23	-6	-1	-4	0	/
COC1=CC2C3Cc4ccc(OC)c(O)c4C2(CCN3C)CC1=O (centres undefined)	5	/	-1	1	-2	/
COc1cccc(-n2c(/C=C/c3ccc(O)c(O)c3)nc3ccccc3c2=O)c1	64*	57*	2	0	-1	6
CC[n+]1c(/C=C/C=C/c2ccc(N(C)C)cc2)sc2ccccc21	53	-4	-6	-17	-26	/
Cc1ccc(/C=C2\C(=O)NC(=S)N(c3ccccc3F)C2=O)s1	66*	-4	3	-3	1	56*	Diaph ctr 10uM=-28;Diaph ctr 30uM=-19
O=C1NC(=S)NC(=O)C1=Cc1cccn1-c1ccc(O)cc1	25	34*	42*	32*	14*	/	PfM18AAP inh-2=57*;CTSL1 confirm=-2;PRMT1 inh conf=68*;UHRF1 DNA bind=41*;MBD2 DBD conf=24*
CC(=O)c1cn(CC(=O)NCCc2c[nH]c3ccccc23)c2ccccc12	10	7	1	1	2	/
CC(=O)OC1N=C(c2ccccc2)c2cc(Br)ccc2NC1=O (centres undefined)	-5	-3	1	7	-1	/
CC1=C[C@@H]2c3cccc4[nH]cc(c34)C[C@H]2N(C)C1	59*	48*	39*	8	-1	-34	PfM18AAP inh-2=-12;CTSL1 confirm=-1;PRMT1 inh conf=36*
COc1cccc(N2C(=O)NC(=O)/C(=C/c3ccc([N+](=O)[O-])s3)C2=O)c1	83*	-4	19	3	-1	43
